According to PubChem BioAssay AID1159580 (chemical genetic matrix, 2015):
“And” between values parts separate entries of the source, which are not always exact repeats. Equal entries are not always repeated. Hit rate of the full screen: of about 5,500 compounds, about 2,000 (36%) were called active. Not shown: some 18% with an inconclusive outcome. Rule as the data show it: active = normalized growth mostly below about 0.91 (no sharp cut-off); inconclusive = no clear call, values can overlap the other calls; inactive = mostly above about 0.92. The list shows a part of the results.

Assay: chemical genetic growth profiling, strain panel (AID 1159580);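 also: tested at 20 µM; growth read once vehicle control cultures reached saturation at 30 °C; 1 = growth at the plate median or of vehicle wells; lower values mean less growth of the strain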
Settings: S. cerevisiae deletion strains, growth OD

Question: For `CC(C(=O)O)c1ccc2c(c1)[nH]c1ccc(Cl)cc12` (configuration not stated), which normalized growth (locus YAL013W, strain DEP1, stronger effect = lower value) is on record?
Answer: 1.02 (inactive)

Question: What about the normalized growth (locus YAL021C, strain ccr4, stronger effect = lower value) of the same molecule?
Answer: 0.949 (inactive)

Question: What about the normalized growth (locus YAL026C, strain drs2, stronger effect = lower value) of the same molecule?
Answer: 0.953 (inactive)

Question: What about the normalized growth (locus YAL030W, strain snc1, stronger effect = lower value) of the same molecule?
Answer: 0.979 (inactive)

Question: What about the normalized growth (locus YBL061C, strain skt5, stronger effect = lower value) of the same molecule?
Answer: 0.955 (inactive)

Question: What about the normalized growth (locus YBR009C, strain hhf1, stronger effect = lower value) of the same molecule?
Answer: 0.979 (inactive)

Question: And the normalized growth (locus YBR021W, strain FUR4, stronger effect = lower value)?
Answer: 1 (inactive)

Question: And the normalized growth (locus YBR023C, strain chs3, stronger effect = lower value)?
Answer: 0.973 (inactive)

Question: And the normalized growth (locus YBR171W, strain sec66, stronger effect = lower value)?
Answer: 0.981 (inactive)

Question: And the normalized growth (locus YBR229C, strain ROT2, stronger effect = lower value)?
Answer: 1.01 (inactive)

Question: What about the normalized growth (locus YBR231C, strain swc5, stronger effect = lower value) of the same molecule?
Answer: 0.981 (inactive)

Question: And the normalized growth (locus YBR279W, strain paf1, stronger effect = lower value)?
Answer: 0.957 (inactive)

Question: What about the normalized growth (locus YCL011C, strain gbp2, stronger effect = lower value) of the same molecule?
Answer: 1 (inactive)

Question: And the normalized growth (locus YCL016C, strain dcc1, stronger effect = lower value)?
Answer: 0.951 (inactive)

Question: And the normalized growth (locus YCL029C, strain bik1, stronger effect = lower value)?
Answer: 0.982 (inactive)

Question: What about the normalized growth (locus YCL061C, strain MRC1, stronger effect = lower value) of the same molecule?
Answer: 0.978 (inactive)

Question: And the normalized growth (locus YCL069W, strain vba3, stronger effect = lower value)?
Answer: 1.01 (inactive)

Question: What about the normalized growth (locus YCR088W, strain abp1, stronger effect = lower value) of the same molecule?
Answer: 0.973 (inactive)

Question: And the normalized growth (locus YDL005C, strain med2, stronger effect = lower value)?
Answer: 0.975 (inactive)

Question: And the normalized growth (locus YDL035C, strain GPR1, stronger effect = lower value)?
Answer: 1 (inactive)

Question: And the normalized growth (locus YDL040C, strain nat1, stronger effect = lower value)?
Answer: 0.978 (inactive)

Question: What about the normalized growth (locus YDL074C, strain BRE1, stronger effect = lower value) of the same molecule?
Answer: 1.03 (inactive)

Question: And the normalized growth (locus YDL101C, strain DUN1, stronger effect = lower value)?
Answer: 1.02 (inactive)

Question: And the normalized growth (locus YDL134C, strain PPH21, stronger effect = lower value)?
Answer: 1.01 (inactive)

Question: And the normalized growth (locus YDL185W, strain tfp1, stronger effect = lower value)?
Answer: 0.948 (inactive)

Question: What about the normalized growth (locus YDL192W, strain arf1, stronger effect = lower value) of the same molecule?
Answer: 0.954 (inactive)

Question: What about the normalized growth (locus YDR001C, strain nth1, stronger effect = lower value) of the same molecule?
Answer: 0.996 (inactive)

Question: And the normalized growth (locus YDR069C, strain doa4, stronger effect = lower value)?
Answer: 0.984 (inactive)

Question: What about the normalized growth (locus YDR101C, strain arx1, stronger effect = lower value) of the same molecule?
Answer: 0.972 (inactive)

Question: And the normalized growth (locus YDR137W, strain rgp1, stronger effect = lower value)?
Answer: 0.945 (inactive)

Question: And the normalized growth (locus YDR150W, strain NUM1, stronger effect = lower value)?
Answer: 1.02 (inactive)

Question: And the normalized growth (locus YDR159W, strain sac3, stronger effect = lower value)?
Answer: 0.895 (inactive)

Question: And the normalized growth (locus YDR162C, strain NBP2, stronger effect = lower value)?
Answer: 1.02 (inactive)

Question: What about the normalized growth (locus YDR195W, strain ref2) of the same molecule?
Answer: 1.01 (inactive)

Question: What about the normalized growth (locus YDR297W, strain sur2, stronger effect = lower value) of the same molecule?
Answer: 0.983 (inactive)

Question: And the normalized growth (locus YDR318W, strain mcm21, stronger effect = lower value)?
Answer: 0.972 (inactive)

Question: What about the normalized growth (locus YDR334W, strain swr1, stronger effect = lower value) of the same molecule?
Answer: 0.994 (inactive)

Question: And the normalized growth (locus YDR335W, strain msn5, stronger effect = lower value)?
Answer: 0.984 (inactive)

Question: What about the normalized growth (locus YDR388W, stronger effect = lower value) of the same molecule?
Answer: 0.978 (inactive)

Question: And the normalized growth (locus YDR392W, strain spt3, stronger effect = lower value)?
Answer: 0.832 (inactive)

Question: What about the normalized growth (locus YDR502C, strain sam2, stronger effect = lower value) of the same molecule?
Answer: 0.999 (inactive)

Question: What about the normalized growth (locus YEL003W, strain gim4, stronger effect = lower value) of the same molecule?
Answer: 0.996 (inactive)

Question: What about the normalized growth (locus YEL037C, strain rad23, stronger effect = lower value) of the same molecule?
Answer: 0.99 (inactive)

Question: What about the normalized growth (locus YEL061C, strain CIN8 (second series), stronger effect = lower value) of the same molecule?
Answer: 0.975 (inactive)

Question: And the normalized growth (locus YEL061C, strain CIN8, stronger effect = lower value)?
Answer: 1 (inactive)

Question: And the normalized growth (locus YER015W, strain faa2, stronger effect = lower value)?
Answer: 1 (inactive)

Question: What about the normalized growth (locus YER016W, strain bim1, stronger effect = lower value) of the same molecule?
Answer: 0.978 (inactive)

Question: What about the normalized growth (locus YER110C, stronger effect = lower value) of the same molecule?
Answer: 0.971 (inactive)

Question: And the normalized growth (locus YER111C, strain swi4, stronger effect = lower value)?
Answer: 0.99 (inactive)

Question: What about the normalized growth (locus YER155C, strain BEM2 (second series), stronger effect = lower value) of the same molecule?
Answer: 0.952 (inactive)

Question: What about the normalized growth (locus YER155C, strain BEM2, stronger effect = lower value) of the same molecule?
Answer: 0.997 (inactive)

Question: What about the normalized growth (locus YER167W, strain BCK2, stronger effect = lower value) of the same molecule?
Answer: 1 (inactive)

Question: And the normalized growth (locus YFR010W, strain ubp6, stronger effect = lower value)?
Answer: 0.999 (inactive)

Question: And the normalized growth (locus YGL078C, strain dbp3, stronger effect = lower value)?
Answer: 0.988 (inactive)

Question: And the normalized growth (locus YGL086W, strain mad1, stronger effect = lower value)?
Answer: 0.983 (inactive)

Question: What about the normalized growth (locus YGL167C, strain pmr1, stronger effect = lower value) of the same molecule?
Answer: 1 (inactive)

Question: And the normalized growth (locus YGL173C, strain kem1, stronger effect = lower value)?
Answer: 0.961 (inactive)

Question: What about the normalized growth (locus YGL227W, strain vid30, stronger effect = lower value) of the same molecule?
Answer: 1 (inactive)

Question: And the normalized growth (locus YGL240W, strain doc1, stronger effect = lower value)?
Answer: 0.92 (inactive)

Question: And the normalized growth (locus YGL248W, strain PDE1, stronger effect = lower value)?
Answer: 1.01 (inactive)

Question: And the normalized growth (locus YGL253W, strain hxk2, stronger effect = lower value)?
Answer: 0.968 (inactive)

Question: What about the normalized growth (locus YGR078C, strain PAC10, stronger effect = lower value) of the same molecule?
Answer: 1.02 (inactive)

Question: And the normalized growth (locus YGR135W, strain pre9, stronger effect = lower value)?
Answer: 0.995 (inactive)

Question: And the normalized growth (locus YGR229C, strain SMI1, stronger effect = lower value)?
Answer: 1.04 (inactive)

Question: And the normalized growth (locus YGR252W, strain gcn5, stronger effect = lower value)?
Answer: 0.885 (inactive)

Question: What about the normalized growth (locus YHR013C, strain ard1, stronger effect = lower value) of the same molecule?
Answer: 0.96 (inactive)

Question: And the normalized growth (locus YHR027C, strain rpn1, stronger effect = lower value)?
Answer: 0.991 (inactive)

Question: And the normalized growth (locus YHR030C, strain SLT2, stronger effect = lower value)?
Answer: 1 (inactive) and 0.303 (active)

Question: What about the normalized growth (locus YHR079C, strain IRE1 (second series), stronger effect = lower value) of the same molecule?
Answer: 0.976 (inactive)

Question: What about the normalized growth (locus YHR079C, strain IRE1, stronger effect = lower value) of the same molecule?
Answer: 0.369 (active)

Question: What about the normalized growth (locus YHR094C, strain hxt1, stronger effect = lower value) of the same molecule?
Answer: 0.987 (inactive)

Question: What about the normalized growth (locus YHR129C, strain ARP1, stronger effect = lower value) of the same molecule?
Answer: 1 (inactive)

Question: And the normalized growth (locus YHR142W, strain chs7, stronger effect = lower value)?
Answer: 0.971 (inactive)

Question: And the normalized growth (locus YHR200W, strain rpn10, stronger effect = lower value)?
Answer: 0.98 (inactive)

Question: And the normalized growth (locus YIL066C, strain RNR3, stronger effect = lower value)?
Answer: 0.994 (inactive)

Question: What about the normalized growth (locus YIL073C, strain SPO22, stronger effect = lower value) of the same molecule?
Answer: 0.971 (inactive)

Question: What about the normalized growth (locus YIL125W, strain kgd1, stronger effect = lower value) of the same molecule?
Answer: 0.929 (active)

Question: What about the normalized growth (locus YIR030C, strain dcg1, stronger effect = lower value) of the same molecule?
Answer: 0.992 (inactive)

Question: What about the normalized growth (locus YJL092W, strain hpr5, stronger effect = lower value) of the same molecule?
Answer: 0.982 (inactive)

Question: And the normalized growth (locus YJL095W, strain BCK1 (second series), stronger effect = lower value)?
Answer: 0.988 (inactive)

Question: And the normalized growth (locus YJL095W, strain BCK1, stronger effect = lower value)?
Answer: 1 (inactive) and 0.272 (active)

Question: What about the normalized growth (locus YJL115W, strain asf1, stronger effect = lower value) of the same molecule?
Answer: 0.985 (inactive)

Question: And the normalized growth (locus YJL129C, strain trk1, stronger effect = lower value)?
Answer: 0.912 (inactive)

Question: What about the normalized growth (locus YJL134W, strain LCB3, stronger effect = lower value) of the same molecule?
Answer: 1.01 (inactive)

Question: And the normalized growth (locus YJL154C, strain vps35, stronger effect = lower value)?
Answer: 0.99 (inactive)

Question: What about the normalized growth (locus YJL164C, strain tpk1, stronger effect = lower value) of the same molecule?
Answer: 0.982 (inactive)

Question: And the normalized growth (locus YJL166W, strain qcr8, stronger effect = lower value)?
Answer: 1 (inactive)

Question: And the normalized growth (locus YJL168C, strain set2, stronger effect = lower value)?
Answer: 0.983 (inactive)

Question: What about the normalized growth (locus YJL187C, strain SWE1 (second series), stronger effect = lower value) of the same molecule?
Answer: 1.01 (inactive)

Question: What about the normalized growth (locus YJL187C, strain SWE1, stronger effect = lower value) of the same molecule?
Answer: 0.97 (inactive)

Question: What about the normalized growth (locus YJR043C, strain POL32, stronger effect = lower value) of the same molecule?
Answer: 1.01 (inactive)

Question: What about the normalized growth (locus YJR066W, strain TOR1, stronger effect = lower value) of the same molecule?
Answer: 0.492 (active)
